What is called AC50 is the concentration at which the activity in the assay is half-maximal.

Results filed as inconclusive are left out. Active and inactive are the calls of the source. How the source made its calls: active means hit-call score of the fitted dose curve at least 0.9, where 1 is the maximum; inconclusive means response in the unintended direction; inactive means score below 0.9.

The values below come from PubChem BioAssay (EPA / NIEHS).

Read-out in the assay: xenobiotic metabolism (CYP1A1), CYP1A1 (gene 1543)
As to the kind of experiment: CLD_CYP1A1_6hr: CellzDirect (CLD) Gene Expression Assay for xenobiotic metabolism (CYP1A1) at 6 hours (AID 2283661).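 On AC50: potency for transcript induction above DMSO vehicle baseline.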 The protocol: CLD_6hr is a cell-based, multiplexed-readout assay that uses hepatocyte, a human liver primary cell, with measurements taken at 6 hours after chemical dosing in a 96-well plate.CLD_CYP1A1_6hr is one of 16 assay component(s) measured or calculated from the CLD_6hr assay. It is designed to make measurements of mRNA induction, a form of inducible reporter, as detected with chemiluminescence signals by Quantitative Nuclease Protection Assay (qNPA) technology.Data from the assay component CLD_CYP1A1_6hr was analyzed at the endpoint, CLD_CYP1A1_6hr, in the positive analysis fitting direction relative to DMSO as the negative control and baseline of activity. Using a type of inducible reporter, gain-of-signal activity can be used to understand changes in the reporter gene as they relate to the gene CYP1A1. Furthermore, this assay endpoint can be referred to as a primary readout. To generalize the intended target to other relatable targets, this assay endpoint is annotated to the cyp intended target family, where subfamily is xenobiotic metabolism.
Human hepatocyte cultures were treated daily for two consecutive days with fresh dosing solutions containing appropriate concentrations of the 320 ToxCast chemicals (chemical identities were blinded to CellzDirect and other ToxCast collaborators), vehicle control (0.2% DMSO), and positive control inducers as summarized in Table 1. Due to the large number of treatment groups and chemicals examined, the ToxCast chemicals were divided into two groups (spanning two independent cultures of hepatocytes from separate donor preparations (Hu778: ToxCast plates 1 and 2; Hu776: ToxCast plates 3 and 4). Each preparation of human hepatocyte cultures was treated with respective vehicle control, medium only control, set of six positive controls/reference chemicals for the five hepatic receptor pathways, and a subset of eight of the ToxCast chemicals (indoxacarb, pyrithiobac-sodium, norflurazon, cyhalofop-butyl, methomyl, thiram, acetochlor, and propiconazole). These replicate data, coupled with internal replicates designed within the blinded ToxCast chemical library, provided additional data to evaluate interindividual differences between hepatocyte preparations and their potential impact on chemical profiles.Cell morphology and integrity were evaluated using phase-contrast microscopy as an indicator of hepatocyte cell health (Tyson & Green, 1987). Cultures for each treatment group (i.e., media, vehicle [0.2% DMSO], positive control inducers [multiple concentrations], and the ToxCast chemicals [multiple concentrations]) were observed and cell morphology was assessed relative to vehicle control cultures at each harvest time point (0, 6, 24, or 48 h). […] Images were evaluated at the conclusion of the study to assess changes in cell integrity and account for the effects of chemical exposure on uncharacteristic changes in concentration-dependent gene expression profiles. The results from these determinations of apparent cytotoxicity were annotated (yes/no) alongside the corresponding qNPA data for reference.At the conclusion of each treatment period, hepatocyte cultures (96-well) were washed with 1 volume of HBSS, lysed by addition of 25 ul ArrayPlate lysis buffer (HTG, Tucson, AZ), and 70 ul/well of Denaturation Oil, denatured by incubation at 95C for 10 min, and frozen at approximately -70C until analysis by nuclease protection assay (qNPA) (Roberts et al., 2007). For qNPA analysis, cell lysates were thawed at 50C for approximately 30 min, qNPA probes were added, and samples were incubated at 95C for 10 min to begin the detection process by denaturing the target RNA, dissociating the duplexes and secondary structure hybridization. At the conclusion of the hybridization period, S1 nuclease reagent was added to each sample to digest all nonprotected nucleotides at 50C for 60-90 min. […]
On to `N#CSCSc1nc2ccccc2s1`, for which the result was inactive. The same measure, in the same setting: in the case of `CC1(C)C(C=C(Cl)Cl)C1C(=O)OCc1cccc(Oc2ccccc2)c1` (stereo not given) it was “inactive”.

For the molecule `CCCN(CCC)C(=O)SCC`, the molecule was called inactive. For the molecule `COC(=O)c1ccc(I)cc1S(=O)(=O)NC(=O)Nc1nc(C)nc(OC)n1`, the molecule was called inactive. With `CCCCCOC(=O)COc1cc(N2C(=O)C3=C(CCCC3)C2=O)c(F)cc1Cl`, the AC50 is 20 µM (active). Consider `CCCCCCC(C)OC(=O)COc1nc(F)c(Cl)c(N)c1Cl` (stereo not given), for which the outcome was inactive. Turning to `CCCCOCCOCCOCc1cc2c(cc1CCC)OCO2`, the AC50 was 4.17 µM (active). Regarding `CC(C)(c1ccc(O)cc1)c1ccc(O)cc1`, the AC50 was 0.00719 µM (active). On to `c1ccc(Nc2ccccc2)cc1`, for which the AC50 is 3.97 µM (active). For `S=C(S)NCCNC(=S)S.[Mn+2].[S-]C([S-])=NCCN=C([S-])[S-].[Zn+2]`, the half-maximal activity concentration (AC50) was 1.45 µM (active). Consider `O=C(Nc1ccc([N+](=O)[O-])cc1Cl)c1cc(Cl)ccc1O`, for which the AC50 is 0.218 µM (active). On to `CCN(Cc1c(F)cccc1Cl)c1c([N+](=O)[O-])cc(C(F)(F)F)cc1[N+](=O)[O-]`, for which the AC50 was 1.9 µM (active). Still for that read-out and setting: in the case of `COC(=O)c1cccc(C)c1S(=O)(=O)NC(=O)Nc1nc(OCC(F)(F)F)nc(N(C)C)n1` it was 5.2 µM (active). Still for that read-out and setting: in the case of `COC(=O)c1c(Cl)nn(C)c1S(=O)(=O)NC(=O)Nc1nc(OC)cc(OC)n1` it was 0.696 µM (active).

Take `O=C(O)C1(C(=O)Nc2ccc(Cl)cc2Cl)CC1`: the result was inactive.

Consider `CCOC(=O)NCCOc1ccc(Oc2ccccc2)cc1`, for which the call was inactive. For the molecule `Oc1ccc(C(c2ccc(O)cc2)C(Cl)(Cl)Cl)cc1`, the AC50 is 0.0522 µM (active). Take `CCCCOC(=O)C(C)Oc1ccc(Oc2ccc(C(F)(F)F)cn2)cc1` (stereo not given): the molecule was classed as inactive. Regarding `C=CCOC(Cn1ccnc1)c1ccc(Cl)cc1Cl` (stereo not given), the AC50 was 0.0861 µM (active). Regarding `CCCCC(CC)COC(=O)c1ccccc1C(=O)O` (stereo not given), the AC50 was 0.0637 µM (active).

In the case of `COc1nc(C)nc(NC(=O)NS(=O)(=O)c2ccccc2OCCCl)n1`, the molecule was classed as inactive. Take `CCCCOC(=O)[C@@H](C)Oc1ccc(Oc2ccc(C(F)(F)F)cn2)cc1`: the concentration at half-maximal activity (AC50) is 20 µM (active). Turning to `CCN(CC)C(=O)c1cccc(C)c1`, the call was inactive. As to `CCOC(=O)C(C)Oc1ccc(Oc2nc3ccc(Cl)cc3o2)cc1` (stereo not given), the result was inactive. On the same count and under the same terms, in the case of `CCSC(=O)N(CC(C)C)CC(C)C` it was “inactive”.

Regarding `CSC(=O)c1cccc2nnsc12`, the AC50 was 20 µM (active). With `COC(=O)CSc1cc(N=c2sc(=O)n3n2CCCC3)c(F)cc1Cl`, the AC50 is 2.66 µM (active). Consider `COC(=O)c1ccccc1C(=O)O`, for which the call was inactive. Consider `c1ccc2[nH]c(-c3cscn3)nc2c1`, for which the AC50 was 3.15 µM (active). Same read-out and setting: in the case of `CN(C)C(=O)Nc1ccc(Cl)c(Cl)c1` it was 3.97 µM (active); in that of `CC(C)(C)[C@@H](O)[C@@H](Cc1ccc(Cl)cc1)n1cncn1`, 1.9 µM (active). Regarding `CCCN(CCC)c1c([N+](=O)[O-])cc(C(F)(F)F)c(N)c1[N+](=O)[O-]`, the half-maximal activity concentration (AC50) is 3 µM (active).

As to `CCOC(=O)COc1cc(-n2ncc(C(F)(F)F)c(C)c2=O)c(F)cc1Cl`, the molecule was classed as inactive. Regarding `CCC(C)OC(=O)N1CCCCC1CCO` (stereo not given), the outcome was inactive.

For the molecule `CCCOC(=O)NCCCN(C)C`, the molecule was classed as inactive. For the molecule `COC(=O)c1ccc(CNS(C)(=O)=O)cc1S(=O)(=O)NC(=O)Nc1nc(OC)cc(OC)n1`, the molecule was called inactive. Consider `COC(=O)c1ccccc1S(=O)(=O)NC(=O)Nc1nc(OC(F)F)cc(OC(F)F)n1`, for which the molecule was classed as inactive. Same read-out and setting: the same measure for `CCNc1nc(N)nc(Cl)n1`: “inactive”. For `CCOC(=O)[C@H](C)Oc1ccc(Oc2nc3ccc(Cl)cc3o2)cc1`, the AC50 was 3.97 µM (active). For the molecule `COc1c(Cl)ccc(Cl)c1C(=O)O`, the molecule was classed as inactive.
